Reference: PubChem BioAssay (EPA / NIEHS)
The source made the active and inactive calls. Rule for the calls: active = hit-call score of the fitted dose curve at least 0.9, where 1 is the maximum; inactive = score below 0.9.

Tested on: not listed separately
Assay: ATG_SREBP_CIS: Attagene CIS-FACTORIAL HepG2 Assay for human Sterol Regulatory Element Binding (SREBP) (AID 2282962)
Settings: HepG2 Attagene cis-factorial SREBP reporter, mRNA; actives raise or lower the signal
Method in brief: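 mRNA induction of transfected cis-promoter reporters in HepG2 cells, 24 h post-dose. Detection: RT-PCR with 6-FAM-labelled products, HpaI digest, capillary electrophoresis. DMSO served as negative control and baseline.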
With `CCCCOC(=O)CCC(C)=O` the outcome was “inactive”.
In the case of `O=C(OCCc1ccccc1)c1ccccc1`, the outcome is reported as “inactive”.
With `Oc1ccc(-c2ccccc2)c(Cl)c1` the outcome was “inactive”.
In the case of `CC(C)C(=O)OCCOc1ccccc1`, the outcome is reported as “inactive”.
With `O=C(O)CC(C(=O)O)S(=O)(=O)O` (stereo not given) the outcome was “inactive”.
For `CC=C(C)C(C)=O`, the outcome was “inactive”.
In the case of `CC1C(C)(C)C2=C(C(=O)CCC2)C1(C)C` (stereo not given), the outcome is reported as “inactive”.
With `CCCCC(C=O)CC` (stereo not given) the outcome was “inactive”.
With `COC(=O)c1ccc(C(=O)OC)c(C(=O)OC)c1` the outcome was “inactive”.
With `CC1=CC(C)C(C=O)CC1` (stereo not given) the outcome was “inactive”.
With `COc1cc(C)ccc1O` the outcome was “inactive”.

Biological target: Signal transducer and activator of transcription 3 (Homo sapiens) (UniProt P40763)
Sequence (P40763 whole entry, looked up): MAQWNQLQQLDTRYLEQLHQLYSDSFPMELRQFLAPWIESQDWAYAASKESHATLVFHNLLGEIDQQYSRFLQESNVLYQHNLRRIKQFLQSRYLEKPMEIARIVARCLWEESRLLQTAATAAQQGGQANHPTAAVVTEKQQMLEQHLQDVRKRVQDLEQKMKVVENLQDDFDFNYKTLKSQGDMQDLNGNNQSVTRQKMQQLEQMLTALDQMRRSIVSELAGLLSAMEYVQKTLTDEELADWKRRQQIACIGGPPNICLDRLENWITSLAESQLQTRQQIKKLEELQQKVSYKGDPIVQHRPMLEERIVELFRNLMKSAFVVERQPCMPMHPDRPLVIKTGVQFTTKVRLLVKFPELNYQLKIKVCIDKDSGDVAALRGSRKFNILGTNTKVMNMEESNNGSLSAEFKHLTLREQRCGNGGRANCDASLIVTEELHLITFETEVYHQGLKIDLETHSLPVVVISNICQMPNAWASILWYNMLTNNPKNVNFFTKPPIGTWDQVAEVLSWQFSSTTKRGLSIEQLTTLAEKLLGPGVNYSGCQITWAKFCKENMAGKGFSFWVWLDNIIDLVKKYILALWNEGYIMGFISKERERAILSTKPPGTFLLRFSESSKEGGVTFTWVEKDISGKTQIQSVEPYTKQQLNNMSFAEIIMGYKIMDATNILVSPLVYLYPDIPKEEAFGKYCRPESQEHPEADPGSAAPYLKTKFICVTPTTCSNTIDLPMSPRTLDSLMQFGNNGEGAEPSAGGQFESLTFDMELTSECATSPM
Assay: ATG_STAT3_CIS: Attagene CIS-FACTORIAL HepG2 Assay for human Signal Transducer and Activator of Transcription 3 (STAT3) (AID 2282963)
Settings: HepG2, Attagene cis-factorial STAT3 reporter transcription; actives raise or lower the signal
Method in brief: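 HepG2 cells transiently transfected with multiple cis-element-driven reporter units report endogenous transcription factor activity. After 24 h compound exposure, reporter mRNA is measured by RT-PCR, 6-FAM labelling, HpaI digestion and capillary electrophoresis. Fitted bidirectionally versus DMSO.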
For `CC(=O)OCCc1ccccc1`, the outcome was “inactive”.
In the case of `CC(=O)OC/C=C(/C)CCC=C(C)C`, the outcome is reported as “inactive”.
In the case of `O=S(=O)(O)c1ccc(N=Nc2c(O)ccc3ccccc23)cc1`, the outcome is reported as “inactive”.
For `N=C1C=CC(=C(c2ccc(N)cc2)c2ccc(N)cc2)C=C1`, the outcome was “inactive”.
For `COc1cc(O)c(C(=O)c2ccccc2)cc1S(=O)(=O)O`, the outcome was “inactive”.
With `c1ccc2cnccc2c1` the outcome was “inactive”.
With `CC1(C)CCC[C@]2(C)[C@H]3CC(=O)O[C@]3(C)CC[C@@H]12` the outcome was “inactive”.
For `C=CC(=O)OCC(C)OCC(C)OCC(C)OC(=O)C=C` (stereo not given), the outcome was “inactive”.
In the case of `Nc1ccc(O)c([N+](=O)[O-])c1`, the outcome is reported as “inactive”.
In the case of `O=C(O)c1cc(O)c2ccccc2c1O`, the outcome is reported as “inactive”.
For `O=C(Oc1ccccc1)c1ccccc1C(=O)Oc1ccccc1`, the outcome was “inactive”.
In the case of `CC(=O)CCC1=C(C)CCCC1(C)C`, the outcome is reported as “inactive”.
In the case of `Oc1ccc(/C=C/c2cc(O)cc(O)c2)cc1`, the outcome is reported as “inactive”.
For `CCCCNS(=O)(=O)c1ccc(C)cc1`, the outcome was “inactive”.
For `Cc1c(C(=O)c2c[nH]n(C)c2=O)ccc(S(C)(=O)=O)c1C1=NOCC1`, the outcome was “inactive”.
In the case of `O=C(Cl)c1ccc(C(=O)Cl)cc1`, the outcome is reported as “inactive”.
For `O=C1CCCCCCCCCCC1`, the outcome was “inactive”.
In the case of `CCC(=O)C1CC(C(C)C)CC=C1C` (stereo not given), the outcome is reported as “inactive”.
With `O=C(O)CCC(=O)O` the outcome was “inactive”.
With `CCCCCCCCCC(C)=O` the outcome was “inactive”.
With `CCCCC(CC)COC(=O)/C=C/c1ccc(OC)cc1` (stereo not given) the outcome was “inactive”.
In the case of `CCCC/C=C/C=C\C=O`, the outcome is reported as “inactive”.
With `CC(CC=O)CC(C)(C)C` (stereo not given) the outcome was “inactive”.
For `OCCCc1ccccc1`, the outcome was “inactive”.
With `Nc1cccc(N)n1` the outcome was “inactive”.
For `C=C(C)C(=O)OCC(O)COc1ccc(C(C)(C)c2ccc(OCC(O)COC(=O)C(=C)C)cc2)cc1` (stereo not given), the outcome was “inactive”.
In the case of `CCCCOC(=O)CCC(C)=O`, the outcome is reported as “inactive”.
For `O=C(OCCc1ccccc1)c1ccccc1`, the outcome was “inactive”.
For `Oc1ccc(-c2ccccc2)c(Cl)c1`, the AC50 was 54.5 µM (active).
In the case of `CC(C)C(=O)OCCOc1ccccc1`, the outcome is reported as “inactive”.
In the case of `O=C(O)CC(C(=O)O)S(=O)(=O)O` (stereo not given), the outcome is reported as “inactive”.
With `CC=C(C)C(C)=O` the outcome was “inactive”.
With `CC1C(C)(C)C2=C(C(=O)CCC2)C1(C)C` (stereo not given) the outcome was “inactive”.
In the case of `CCCCC(C=O)CC` (stereo not given), the outcome is reported as “inactive”.
In the case of `COC(=O)c1ccc(C(=O)OC)c(C(=O)OC)c1`, the outcome is reported as “inactive”.
For `CC1=CC(C)C(C=O)CC1` (stereo not given), the outcome was “inactive”.
In the case of `COc1cc(C)ccc1O`, the outcome is reported as “inactive”.

Tested on: not listed separately
Assay: ATG_TA_CIS: Attagene CIS-FACTORIAL HepG2 Assay for human TA Basal Promoter (AID 2282964)
Settings: HepG2 Attagene CIS-factorial TA basal promoter reporter; actives raise or lower the signal
Method in brief: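 Transient MRTU transfection of HepG2 preceded 24 h compound exposure. Reporter mRNA levels were then read by RT-PCR with capillary electrophoresis, and this background-control endpoint was fitted bidirectionally to DMSO.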
With `CC(=O)OCCc1ccccc1` the outcome was “inactive”.
For `CC(=O)OC/C=C(/C)CCC=C(C)C`, the outcome was “inactive”.
In the case of `O=S(=O)(O)c1ccc(N=Nc2c(O)ccc3ccccc23)cc1`, the outcome is reported as “inactive”.
In the case of `N=C1C=CC(=C(c2ccc(N)cc2)c2ccc(N)cc2)C=C1`, the AC50 is reported as 81.3 µM (active).
With `COc1cc(O)c(C(=O)c2ccccc2)cc1S(=O)(=O)O` the outcome was “inactive”.
In the case of `c1ccc2cnccc2c1`, the outcome is reported as “inactive”.
With `CC1(C)CCC[C@]2(C)[C@H]3CC(=O)O[C@]3(C)CC[C@@H]12` the outcome was “inactive”.
With `C=CC(=O)OCC(C)OCC(C)OCC(C)OC(=O)C=C` (stereo not given) the outcome was “inactive”.
With `Nc1ccc(O)c([N+](=O)[O-])c1` the outcome was “inactive”.
For `O=C(O)c1cc(O)c2ccccc2c1O`, the AC50 was 60.2 µM (active).
With `O=C(Oc1ccccc1)c1ccccc1C(=O)Oc1ccccc1` the outcome was “inactive”.
For `CC(=O)CCC1=C(C)CCCC1(C)C`, the outcome was “inactive”.
For `Oc1ccc(/C=C/c2cc(O)cc(O)c2)cc1`, the AC50 was 137 µM (active).
With `CCCCNS(=O)(=O)c1ccc(C)cc1` the outcome was “inactive”.
For `Cc1c(C(=O)c2c[nH]n(C)c2=O)ccc(S(C)(=O)=O)c1C1=NOCC1`, the outcome was “inactive”.
With `O=C(Cl)c1ccc(C(=O)Cl)cc1` the outcome was “inactive”.
With `O=C1CCCCCCCCCCC1` the outcome was “inactive”.
With `CCC(=O)C1CC(C(C)C)CC=C1C` (stereo not given) the outcome was “inactive”.
In the case of `O=C(O)CCC(=O)O`, the outcome is reported as “inactive”.
In the case of `CCCCCCCCCC(C)=O`, the outcome is reported as “inactive”.
In the case of `CCCCC(CC)COC(=O)/C=C/c1ccc(OC)cc1` (stereo not given), the outcome is reported as “inactive”.
For `CCCC/C=C/C=C\C=O`, the outcome was “inactive”.
With `CC(CC=O)CC(C)(C)C` (stereo not given) the outcome was “inactive”.
In the case of `OCCCc1ccccc1`, the outcome is reported as “inactive”.
For `Nc1cccc(N)n1`, the outcome was “inactive”.
In the case of `C=C(C)C(=O)OCC(O)COc1ccc(C(C)(C)c2ccc(OCC(O)COC(=O)C(=C)C)cc2)cc1` (stereo not given), the AC50 is reported as 28.3 µM (active).
In the case of `CCCCOC(=O)CCC(C)=O`, the outcome is reported as “inactive”.
With `O=C(OCCc1ccccc1)c1ccccc1` the outcome was “inactive”.
With `Oc1ccc(-c2ccccc2)c(Cl)c1` the outcome was “inactive”.
In the case of `CC(C)C(=O)OCCOc1ccccc1`, the outcome is reported as “inactive”.
In the case of `O=C(O)CC(C(=O)O)S(=O)(=O)O` (stereo not given), the outcome is reported as “inactive”.
For `CC=C(C)C(C)=O`, the outcome was “inactive”.
With `CC1C(C)(C)C2=C(C(=O)CCC2)C1(C)C` (stereo not given) the outcome was “inactive”.
In the case of `CCCCC(C=O)CC` (stereo not given), the outcome is reported as “inactive”.
With `COC(=O)c1ccc(C(=O)OC)c(C(=O)OC)c1` the outcome was “inactive”.
For `CC1=CC(C)C(C=O)CC1` (stereo not given), the outcome was “inactive”.
With `COc1cc(C)ccc1O` the outcome was “inactive”.
